From the antibiotic and cytotoxicity screens of Wong et al. (2023)
Hit rate of the full screen: of about 39,000 compounds, about 3,300 (8.5%) were called active. The full list was thinned out, with actives kept by preference.

Each compound was assayed on HepG2 (assay: cytotoxicity call (relative viability < 0.9)). Conditions: 10 µM.

Compound	cytotoxicity call
C[C@@H]1CCCCO[C@H](CN(C)C(=O)Cc2ccccc2)[C@H](C)CN([C@H](C)CO)C(=O)c2cc(NC(=O)CCC(F)(F)F)ccc2O1	inactive
O=C(NCCN1CCOCC1)[C@]1(CCS(=O)(=O)c2ccccc2)N=C(c2ccc(OCCCO)cc2)O[C@@H]1c1ccccc1	inactive
COc1ccc(CN(C)C[C@@H]2OCCCC[C@@H](C)Oc3ccc(NC(=O)Nc4cccc5ccccc45)cc3C(=O)N([C@H](C)CO)C[C@@H]2C)cc1	inactive
CC(=O)Nc1c(C)[nH]c2ncnn2c1=O	active
COc1ccc(C#Cc2ccc3c(c2)O[C@@H](CN(C)C(=O)CN2CCOCC2)[C@H](C)CN([C@@H](C)CO)S3(=O)=O)cc1	inactive
Cc1noc(C)c1NC(=O)Nc1ccc2c(c1)C(=O)N([C@@H](C)CO)C[C@H](C)[C@@H](CN(C)Cc1ccc(Cl)c(Cl)c1)OCCCC[C@H](C)O2	inactive
O=c1cn[nH]c(Nc2ccccc2)n1	inactive
Cc1c(C(=O)Nc2ccc3ccccc3c2)oc2ccccc12	active
CC(C)CS(=O)(=O)N1C[C@H]2C[C@H](C(=O)N3CCOCC3)[C@@H](C1)O2	inactive
COCC(=O)N1C[C@@H](C)[C@H](OC)CN(C)C(=O)c2cc(NC(=O)c3ccc(F)cc3)ccc2OC[C@@H]1C	inactive
NNc1ccc2nncn2n1	inactive
C[C@@H]1CCCCO[C@H](CN(C)C(=O)NC2CCCCC2)[C@@H](C)CN([C@H](C)CO)C(=O)c2cc(NC(=O)CCCCCC(=O)Nc3ccccc3N)ccc2O1	inactive
C[C@@H]1CN([C@H](C)CO)S(=O)(=O)c2ccc(C#Cc3ccc(F)cc3)cc2O[C@H]1CN(C)S(C)(=O)=O	inactive
C[C@H](CO)N1C[C@H](C)[C@@H](CN(C)Cc2ccc(C(=O)Nc3ccccc3N)cc2)Oc2c(NC(=O)c3ccc(-c4nccs4)cc3)cccc2C1=O	inactive
CCOC(=O)N[C@@H]1CC(=O)N(C2CC2)C1	inactive
C[C@@H]1CN([C@@H](C)CO)C(=O)c2c(c3ccccc3n2C)-c2ccccc2CO[C@@H]1CN(C)Cc1ccc(Cl)c(Cl)c1	inactive
Nc1ncnc2c1ncn2[C@@H]1O[C@H](CO)C[C@H]1O	inactive
COc1ccc(NC(=O)Nc2ccc3c(c2)C(=O)N([C@H](C)CO)C[C@@H](C)[C@@H](CN(C)C(=O)Cc2ccccc2)OCCCC[C@H](C)O3)cc1	inactive
COc1cccc(-c2ccc3c(c2)O[C@@H](CN(C)C(=O)C2CC2)[C@H](C)CN([C@@H](C)CO)S3(=O)=O)c1	inactive
